# Among all 52,000 compounds or so, about 4,300 (8.3%) were called active. No stated cut-off is given here; in the data, active means survival mostly below about 52% (no sharp cut-off); inactive means mostly above about 56%. This excerpt belongs to a sample that is enriched for actives.
# Tested on: DeltatarO mutant
# Assay: S. aureus survival, RN4220 and DeltatarO strains – OD600, teichoic acid synthesis inhibitors, primary screen (AID 463173)
# Conditions: S. aureus RN4220 wild type/DeltatarO growth, OD600, 18 h, stronger effect = lower value, screened at 18.75 µg/mL (by protocol)
row,SMILES,survival
1,CCOc1ccccc1N(CC)C(=O)c1cc2c(=O)n(CC)c3ccccc3c2s1,121% (inactive)
2,O=C(NCc1ccco1)c1ccc2c(c1)N(Cc1ccc(Cl)cc1)C(=O)c1ccccc1S2,71% (inactive)
3,Cc1cccc(C(=O)Nc2nc(-c3nnn(-c4cc(C)ccc4C)c3C)ns2)c1,94% (inactive)
4,Cc1ccc(-c2nc3sc(CCNC(=O)c4ccc(Br)o4)c(C)n3n2)cc1,84% (inactive)
5,Cc1cccc(N2CCN(C(=O)c3ccc4c(c3)N(Cc3ccccc3)C(=O)c3ccccc3S4(=O)=O)CC2C)c1 (stereo unspecified),63% (inactive)
6,Cc1cccc(C(=O)Nc2ccc(N3CCC(N4CCCCC4)CC3)c(C(=O)O)c2)c1,100% (inactive)
7,COCCCNC(=O)c1cc(-c2cccnc2)nc2ccc(S(=O)(=O)N3CCC(C)CC3)cc12,113% (inactive)
8,NS(=O)(=O)c1ccc(NC(=O)C2CCCO2)cc1 (stereo unspecified),95% (inactive)
9,Cc1cccc(OCC(=O)NCCc2nc3ccccc3[nH]2)c1C,79% (inactive)
10,CCC(=O)N1CCc2cc(Br)cc(S(=O)(=O)N3CCC(C(=O)Nc4cccc(C)c4)CC3)c21,80% (inactive)
11,COC(=O)C1=C(C)NC2=C(C(=O)c3ccccc32)C1c1cc2c(cc1Cl)OCO2 (stereo unspecified),82% (inactive)
12,Cc1ccc2oc(C(=O)Nc3ccc(S(=O)(=O)Nc4onc(C)c4C)cc3)cc(=O)c2c1,71% (inactive)
13,Clc1cccc(-n2ncc3c(NCCC4=CCCCC4)ncnc32)c1,37% (active)
14,COc1cccc(C(=O)CC2(O)C(=O)N(Cc3ccccc3)c3ccccc32)c1 (stereo unspecified),175% (inactive)
15,CSc1ccc(C2c3c(oc4cc(C)cc(C)c4c3=O)C(=O)N2Cc2ccco2)cc1 (stereo unspecified),57% (inactive)
16,CCOc1ccc(-c2cc3c(=O)n(CC(=O)NCc4ccccc4)ccn3n2)cc1,83% (inactive)
17,COc1ccc(NC(=O)CCn2c(=O)c3cccn3c3ccccc32)c(OC)c1,47% (active)
18,COc1ccccc1C(=O)Nc1ccc(C(=O)OCc2cc(=O)n3c4c(sc3n2)CCCC4)cc1,37% (active)
19,O=c1[nH]c2cc3c(cc2cc1CN(CCO)C(=S)Nc1cccc(Cl)c1)OCO3,69% (inactive)
20,CC(=O)c1ccc(NC(=O)CSc2nc(C3CCCC3)nc3c2c(=O)n(C)c(=O)n3C)cc1,78% (inactive)
21,CCc1ccc(N2CC(c3nc4ccccc4n3Cc3ccccc3C)CC2=O)cc1 (stereo unspecified),52% (active)
22,CSc1ccc(CNC(=O)c2cc3cc(S(=O)(=O)N4CCCCC4)ccc3n2C)cc1,95% (inactive)
23,CC(=O)c1ccc(NC(=O)c2nc(-c3ccccc3)n(-c3ccccc3)n2)cc1,87% (inactive)
24,COc1ccc(-c2[nH]c(-c3ccc(C)cc3)nc2SCC(=O)NCC2CCCO2)cc1 (stereo unspecified),82% (inactive)

row,SMILES,survival
1,COc1ccccc1NC(=O)CSc1nc(-c2ccccc2F)nc2cc(=O)[nH]n12,71% (inactive)
2,O=C(Nc1ccccc1-c1nc2ccccc2s1)c1cc(Cl)cc(Cl)c1,84% (inactive)
3,CCN(CC)C(=O)CSc1nc(-c2ccccc2F)nc2c1Cc1c(CO)cnc(C)c1O2,101% (inactive)
4,COc1cc(NS(=O)(=O)c2cc(Br)cc3c2N(C(C)=O)C(C)C3)cc(OC)c1 (stereo unspecified),20% (active)
5,Cn1c(=O)c2c(nc(SCC(=O)Nc3ccc(F)cc3F)n2Cc2ccccc2)n(C)c1=O,135% (inactive)
6,CC(C)CN(CC(C)C)c1nc(-c2ccc(Cl)cc2)nc2ccccc12,-1% (active)
7,CCOC(=O)C1(C)C=C(Nc2ccc(C)cc2)C(=O)N1c1ccccc1 (stereo unspecified),50% (inactive)
8,CCOC(=O)C(C)ON1C(=O)c2ccccc2C1=O (stereo unspecified),86% (inactive)
9,Cc1ccc(N2CCN(C(=O)c3nn(C)c4c3CS(=O)(=O)c3ccccc3-4)CC2)c(C)c1,77% (inactive)
10,Cc1ccc(C)c(CSc2cn(CCNC(=O)c3cccs3)c3ccccc23)c1,71% (inactive)
11,CCN(CC)CCNC(=O)c1c(C)oc2ncnc(N3CCOCC3)c12,130% (inactive)
12,O=C(Cn1c(=O)nc(-c2ccccc2)c2ccccc21)Nc1cccc(C(F)(F)F)c1,104% (inactive)
13,CCOc1ccc(NC(=O)CSc2ncc3c(n2)-c2cc(Cl)ccc2N(C)S3(=O)=O)cc1,0% (active)
14,CCN(CC)C(=O)CSc1nc2cc3c(cc2c(=O)n1CCCCCC(=O)NCc1ccc(OC)cc1)OCO3,-1% (active)
15,CCSc1nc2n(n1)C(c1ccc(C(=O)O)cc1)C(C(=O)Nc1ccccc1C)=C(C)N2 (stereo unspecified),84% (inactive)
16,CN1C(C(=O)Nc2cccc(O)c2)=CC(c2ccco2)=NS1(=O)=O,88% (inactive)
17,N=Nc1c(O)n(CC(=O)Nc2ccccc2)c2ccccc12,87% (inactive)
18,COc1ccc(-c2cc(C(F)(F)F)n3nc(C(=O)Nc4ccccc4SC)cc3n2)cc1OC,148% (inactive)
19,Cc1c(C(=O)N2CCCCCC2)c(S(=O)(=O)Nc2ccc(OC(F)(F)F)cc2)c(C)n1C,113% (inactive)
20,CCOc1ccc(OCC)c(NC(=O)C2CCCN(S(=O)(=O)c3ccc(C)cc3)C2)c1 (stereo unspecified),60% (inactive)
21,Cc1ccc(NC(=O)C2CCN(c3nn4c(=O)cc(C)nc4s3)CC2)cc1,104% (inactive)
22,CCCCOc1ccccc1C(=O)Nc1onc2c1CCCC2,55% (inactive)
23,COc1ccc(Cn2cc(S(=O)(=O)c3ccc(Cl)cc3)c(=O)c3cc4c(cc32)OCO4)cc1,58% (inactive)
24,COc1cc(NC(=O)CSc2ncc3c(n2)-c2ccc(Cl)cc2N(Cc2ccccc2)S3(=O)=O)cc(OC)c1,55% (inactive)

row,SMILES,survival
1,Cc1cccc(NC(=O)C2CCCN2S(=O)(=O)c2ccc3nc(-c4ccccc4)[nH]c3c2)c1 (stereo unspecified),37% (active)
2,O=C1CCSC2(C(=O)N(Cc3ccc(F)cc3)c3ccccc32)N1c1ccc(F)c(F)c1 (stereo unspecified),83% (inactive)
3,Cc1cc(N2CCCCC2)nc2ccc(NC(=O)CCC(=O)N3CCN(c4ccccc4)CC3)cc12,62% (inactive)
4,O=C(Nc1cc(Cl)cc(Cl)c1)c1ccc(F)c(S(=O)(=O)N2CCN(c3ccccc3F)CC2)c1,84% (inactive)
5,COc1ccc2nc(N(Cc3cccnc3)C(=O)c3ccc(Cl)cc3)sc2c1,89% (inactive)
6,CCOc1ccc(CCNC(=O)c2cc3c(=O)n(CC)c4ccccc4c3s2)cc1OCC,60% (inactive)
7,CCOc1cc(C2c3c(-c4ccc(Br)cc4)n[nH]c3C(=O)N2c2ccc(Cl)cc2)ccc1O (stereo unspecified),35% (active)
8,Cc1ccc2c(c1)N(CC(=O)OCC(=O)NCc1ccccc1)C(=O)CO2,81% (inactive)
9,Cc1ccc2nc(Cl)c3cc(C(=O)NC4CCCCC4)sc3c2c1,52% (inactive)
10,COC(=O)c1ccccc1NC(=O)Cn1c(=O)n(-c2ccc(Cl)cc2)c(=O)c2c(C)c(C)sc21,86% (inactive)
11,CCc1ccc(C(=O)COC(=O)C(NC(=O)C2CCC(C)CC2)C(C)C)cc1 (stereo unspecified),72% (inactive)
12,COc1ccccc1N1CCN(S(=O)(=O)c2ccc(-c3ccno3)cc2OC)CC1,86% (inactive)
13,CC(C)(C)c1ccc(OCC(=O)N2CCC(c3nc4ccccc4s3)CC2)cc1,84% (inactive)
14,CCc1nn2c(=O)cc(COC(=O)CNC(=O)c3ccccc3)nc2s1,123% (inactive)
15,CCCCN1CC(c2nc3ccccc3n2CCCCOc2cc(C)cc(C)c2)CC1=O (stereo unspecified),33% (active)
16,COc1ccccc1NC(=O)c1ccc(COc2ccc(C)c(C)c2)o1,1% (active)
17,CCCc1nnc(NC(=O)c2nc(SCC)ncc2Cl)s1,76% (inactive)
18,OCCNc1nc(-c2cccnc2)nc2ccccc12,93% (inactive)
19,COc1cccc(CNC(=O)Cn2c(=O)cc(C(F)(F)F)c3c(C)nn(C)c32)c1OC,90% (inactive)
20,O=C(NC1CCCC1)c1ccc(CSc2nc3ccncc3n2Cc2cccc(F)c2)cc1,60% (inactive)
21,COC(=O)C1=C(c2ccccc2)c2ccccc2S(=O)(=O)N1CC(=O)Nc1ccccc1Cl,37% (inactive)
22,Cc1ccccc1N1CCN(S(=O)(=O)c2nnc(NC(=O)c3ccc(Cl)cc3)s2)CC1,43% (active)
23,Cc1cccc(NC(=O)CSc2nnc(N)s2)c1,149% (inactive)
24,Cn1cnc(S(=O)(=O)N2CCCC(C(=O)NCc3ccc(F)cc3)C2)c1 (stereo unspecified),55% (inactive)

row,SMILES,survival
1,O=C(Nc1sc2c(c1C(=O)Nc1ccccc1Cl)CCCC2)c1ccccc1F,48% (active)
2,CCN1CCN(c2oc(-c3ccc(COc4ccccc4C)o3)nc2C#N)CC1,82% (inactive)
3,CC1CCN(S(=O)(=O)c2ccc(C(=O)Nc3nc4ccc(F)cc4s3)cc2)CC1,46% (active)
4,COCC(=O)NCc1nc2cccnc2n1Cc1ccc(F)cc1,60% (inactive)
5,CC(=O)c1cccc(NC(=O)Cn2cnc3c2c(=O)n(C)c(=O)n3C)c1,44% (active)
6,O=C(CCSCc1ccc(Cl)cc1)NCCc1ccccc1,-5% (active)
7,Cc1ccc2oc(C(=O)N3CCC(c4nc5ccccc5s4)CC3)c(C)c2c1,52% (inactive)
8,CCn1c2ccccc2c2cc(CN3CCN(Cc4cc(OC)c(O)c(OC)c4)CC3)ccc21,43% (active)
9,CC1=C(C(N)=O)C(c2cccc(C)c2)n2nc(-c3cccc(C)c3)nc2N1 (stereo unspecified),66% (inactive)
10,Cc1cccc(OCCn2nnc3sc4c(c3c2=O)CCCC4)c1,65% (inactive)
11,CCOC(=O)c1ccc(NC(=O)c2c(NCc3cccc(OC)c3OC)sc3c2CCC3)cc1,77% (inactive)
12,Cc1ccc(CNC(=O)C(=O)NCC(c2cccnc2)N2CCN(c3ccc(F)cc3)CC2)cc1 (stereo unspecified),73% (inactive)
13,Nc1ccc2nc(SCCOc3ccccc3)sc2c1,88% (inactive)
14,CCOC(=O)c1c(Nc2cccc(C)c2)nnc(-c2ccccc2)c1-c1ccccc1,-4% (active)
15,CCN(CC)C(=O)c1sc2c(c1C)c(=O)n(CCc1ccccc1)c(=O)n2Cc1cccc(Cl)c1,102% (inactive)
16,CCOC(=O)c1ccccc1NC(=O)C1CCN(c2ncnc3c2nc2n3CCCCC2)CC1,62% (inactive)
17,O=C(Nc1ccc(F)cc1F)N1CCc2c(sc3c2CCCC3)C1c1ccc(F)cc1 (stereo unspecified),93% (inactive)
18,Cc1ccc(C)c(N2CCN(C(=O)c3c(C)oc4nc(C)nc(N5CCOCC5)c34)CC2)c1,115% (inactive)
19,O=C(N/C(=C\c1ccc(F)cc1)C(=O)N1CCOCC1)c1ccccc1,98% (inactive)
20,Cc1cc(NS(=O)(=O)c2ccc(NC(=O)COc3ccc(Cl)cc3)cc2)nc(C)n1,54% (inactive)
21,Cc1ccc(/C=C(\C#N)c2nc(-c3ccc(-c4ccccc4)cc3)cs2)cc1,57% (inactive)
22,Cc1noc(-c2ccccc2OCC(=O)Nc2cccc([N+](=O)[O-])c2)n1,60% (inactive)
23,CC1=C(c2ccc(C(C)C)cc2)S(=O)(=O)N=C1N1CCC(C(=O)NCc2ccccc2)CC1,-1% (active)
24,CCN1C(=O)c2ccccc2Sc2ccc(NC(=O)COc3ccc(Cl)cc3)cc21,91% (inactive)
